PLK1 PBD inh – inhibitors of human PLK1 polo-box domain binding; P53350; Plk1 PBD binding of FITC phosphopeptide, fluorescence polarization; Potency, µM, for inactives: max response, negative = inhibition, hits mostly inhibitors; actives 2.8% (n = 360,000); AID 720504; also: potency is read from the fitted curve at half-maximal effect; series mostly up to about 57 µM; % is scaled to controls: 0 for no effect and ±100 for the full control effect; nearly all actives have a fitted effect of over 65% in size
HP1b binding inh – HP1-beta chromodomain-methylated histone interaction inhibition. P83916. AlphaScreen HP1-beta / biotin-H3K9me3 peptide binding. Potency, µM (top dose mostly 114 µM), for the others: at the highest dose activity change, negative = inhibition, hits mostly inhibitors. actives 0.56% (n = 390,000). AID 540317; also: potency is read from the fitted curve at half-maximal effect; nearly all actives have a fitted effect of over 70% in size
Target sequence (P83916 whole entry, looked up): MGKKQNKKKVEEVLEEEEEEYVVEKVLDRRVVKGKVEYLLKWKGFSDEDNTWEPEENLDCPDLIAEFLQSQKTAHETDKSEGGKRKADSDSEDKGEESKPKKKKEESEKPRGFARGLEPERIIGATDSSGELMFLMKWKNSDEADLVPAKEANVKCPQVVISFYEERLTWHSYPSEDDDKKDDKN
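Compound inhibition of the preformed complex between 50 nM HP1-beta and 50 nM biotinylated H3K9me3 peptide was read by AlphaScreen. Buffer was PBS pH 7.4 with 0.01% Tween-20. Incubations ran 30 min at room temperature, with 10 ug/mL donor/acceptor beads.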
G9a block – blocks human histone lysine methyltransferase G9a; Q96KQ7; G9a H3K9 monomethylation, AlphaScreen, 2 h; Potency, µM (doses to about 102 µM), without a hit: at the highest dose activity, negative = inhibition, hits mostly inhibitors; actives 8.8% (n = 350,000); also: potency is read from the fitted curve at half-maximal effect; % is scaled to controls: 0 for no effect and ±100 for the full control effect; nearly all actives have a fitted effect of over 75% in size
Target sequence (Q96KQ7 913-1193 limits assumed): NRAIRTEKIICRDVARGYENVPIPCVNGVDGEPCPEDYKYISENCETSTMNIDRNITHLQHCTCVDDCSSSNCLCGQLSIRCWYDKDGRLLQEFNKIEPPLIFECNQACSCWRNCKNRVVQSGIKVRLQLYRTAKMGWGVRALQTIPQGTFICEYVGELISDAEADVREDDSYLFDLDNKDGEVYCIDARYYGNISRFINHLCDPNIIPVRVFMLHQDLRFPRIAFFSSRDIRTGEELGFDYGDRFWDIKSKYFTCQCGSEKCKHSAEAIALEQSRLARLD
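Enzyme 20 nM + cpd, 15 min RT; add b-H3K9 pep 500 nM / SAM 20 uM; 2 h RT; anti-H3K9me1 Ab 0.5 ug/mL + SA donor / anti-rabbit acceptor beads 20 ug/mL each, 10 min; AlphaScreen read.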
JMJD2A Tudor – blocks the human JMJD2A Tudor domain; O75164; AlphaScreen JMJD2A-Tudor / H3K4me3 peptide binding; Potency, µM (top dose mostly 114 µM), inactives show top-dose activity change, negative = inhibition, actives largely listed as inhibitors; actives 4.4% (n = 390,000); also: potency is read from the fitted curve at half-maximal effect; % is scaled to controls: 0 for no effect and ±100 for the full control effect; nearly all actives have a fitted effect of over 50% in size
BAZ2B inh – BAZ2B (human) inhibition; actives 4.4% (n = 360,000); Q9UIF8; AlphaScreen BAZ2B-H3K14Ac peptide displacement; Potency, µM (top dose mostly 114 µM), without a hit: at the highest dose activity change, negative = inhibition, most hits filed as inhibitors; AID 504333; also: potency is read from the fitted curve at half-maximal effect; % is scaled to controls: 0 for no effect and ±100 for the full control effect; nearly all actives have a fitted effect of over 60% in size
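Multi-concentration screen (max 110 uM) measuring displacement of acetylated histone H3 peptide from BAZ2B by AlphaScreen, using 50 nM protein, 50 nM peptide and 10 ug/mL streptavidin donor plus Ni-chelate acceptor beads.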
PI5P4Ka inh – PI5P4K alpha (human) kinase inhibition. PI5P4Kalpha enzyme, ADP-Glo luminescence, 60 min; hits give low values. max response, %. actives 1.2% (n = 330,000). P48426. AID 652105; active = max response of -50% or lower; inconclusive = between -30% and -50%; inactive = -30% or higher; also: value at the top dose of about 77 µM; % is scaled to controls: 0 for no effect and ±100 for the full control effect
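Luminescence from ADP-Glo served as readout of PI5P4Kalpha activity in a qHTS format. Reaction: enzyme, substrate, compound, ATP at 5 microM final, 60 min at RT.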
Active calls of the source: *; ? = inconclusive; . = no result shown; [ ] = another dose, or the depositor's remark. Most compounds without a hit are left out; they make up all but 12% or so of the library. Unless noted, calls follow the shape of the dose curve; as a rule, active = well fitted curve in the direction sought with a large enough effect; inconclusive = small, poorly fitted or top-dose-only effect, or another doubt; inactive = no such curve, though single readings can be large; an effect the other way counts as inactive or inconclusive.

SMILES | PLK1 PBD inh | HP1b binding inh | G9a block | JMJD2A Tudor | BAZ2B inh | PI5P4Ka inh
COc1cccc(C(=O)NCCS(=O)(=O)NCCc2ccccc2)c1 | -7.0% | 22.6% | 44.7µM* | -2.9% | 6.2% | -3.5
Cc1ccc(CN2CCNC(=O)C2CC(=O)NCc2cc(C)n(C)n2)cc1 (stereo not drawn) | -9.5% | 43.3% | 79.4µM* | -10.4% | -20.3% | -3.0
O=C(O)c1cccc(O)c1O | -1.2% | 34.7% | . | ? | . | -1.1
COc1ccc(CC(=O)N/N=C(\C)c2cccs2)cc1 | -20.3% | 6.5% | . | -17.1% | 2.5% | 2.8
CCCc1cc(=O)oc2cc(OCc3nn[nH]n3)ccc12 | -4.2% | 57.9% | ? | -33.1% | -3.5%[57.1 µM] | -14.4
Oc1ccc(/C=N/n2c(COc3ccccc3)n[nH]c2=S)cc1O | 21.2µM* | ? | 10µM* | 3.16µM* | ? | -23.4
CCOc1ccccc1N(CC)C(=O)Cn1ncc2c1-c1ccccc1OC2 | . | 43.4% | 3.9%[59 µM] | 0.4% | -10.3% | .
CC(=O)c1ccc(NC(=O)CN(C)S(=O)(=O)c2cc3c(cc2Cl)NC(=O)CO3)cc1 | . | 24.6% | 5.3%[59 µM] | -14.7% | -19.8% | .
CC(C)C(=O)Nc1c2c(nn1-c1ccc(F)cc1)CS(=O)(=O)C2 | -23.2% | 23.7% | 19.7% | -0.7% | -7.2% | 3.9
C=C(C)C(=O)Nc1cccc(C2=NOC3(C2)C[C@@H](C(N)=O)N(C(=O)/C(C)=C/C)C3)c1 (stereo partly drawn) | ? | 3.55µM* | ? | 3.16µM* | 1.78µM* | ?
CCOC(=O)CSc1nc2ccccc2c(=O)n1CC1CCCC1 | 2.99µM* | 91.0% | 78.5%[59 µM] | ? | 70.5% | ?
Cc1ccc(NS(=O)(=O)c2ccc(OCC(=O)NCC3CCCO3)cc2)cc1 (stereo not drawn) | 29.9µM* | -4.8% | 6.0% | 50.1µM* | 5.1% | -25.6
CC(C)=CCc1c(O)cc(O)c2c(=O)c3c(CC=C(C)C)c(O)ccc3oc12 | -13.8% | -22.9% | . | 56.2µM* | . | ?
COc1ccc(-c2nc3c(c(SCC(=O)Nc4cc(C)cc(C)c4)n2)Cc2c(CO)cnc(C)c2O3)cc1 | . | 7.9% | -13.5%[59 µM] | -13.6% | -34.1% | .
CC1=NN(C(N)=S)C(=O)C1N=Nc1ccc(Cl)cc1Cl (stereo not drawn) | -29.4% | -22.1% | . | 50.1µM* | ? | -4.8
c1ccc(OCc2nn3c(Cn4nnc5ccccc54)nnc3s2)cc1 | 11.9µM* | ? | 2.82µM* | ? | -7.7% | ?
O=Cc1cccn1-c1ccc(O)cc1 | 2.3% | 39.3% | -19.6% | -1.0% | 79.4µM* | 1.9
Cc1cc(=O)[nH]c(-c2ccccc2OC(F)(F)F)n1 | -11.1% | 20.0% | . | -20.1% | 2.2% | 0.5
COc1cccc(CNC(=O)CCc2c(C)c3cc4c(C)c(C)oc4cc3oc2=O)c1 | . | 10.4% | -7.4%[59 µM] | -24.2% | -6.9% | .
CCOC(=O)c1c(-c2ccccc2)csc1NC(=O)c1cc(-c2ccccc2OC)on1 | 23.8µM* | -15.9% | . | 1.4% | . | -9.2
COc1ccc(-c2ccc(N)cn2)cn1 | -16.3% | 39.0% | -2.5%[0.501 µM] | -24.3% | 1.3% | -1.1
O=c1c2[nH]c3ccccc3c2ncn1Cc1ccco1 | 0.7% | 52.8% | 27.5%[0.501 µM] | 5.8% | -6.7% | -6.1
O=C(c1ccc(Cl)cc1)c1ccccc1C(=O)N1CCOCC1 | -6.1% | 20.3% | 7.1% | -11.5% | 10.1% | .
CC1(C(=O)Nc2ccc3nc[nH]c3c2)CCN1C(=O)C1(c2ccccc2)CCCC1 (stereo not drawn) | -0.3% | . | . | . | . | 7.7
COc1cccc(-c2cnc(C(O)c3c(C)cccc3C)[nH]2)c1 (stereo not drawn) | -10.3% | . | . | . | . | -2.5
SMILES | PLK1 PBD inh | HP1b binding inh | G9a block | JMJD2A Tudor | BAZ2B inh | PI5P4Ka inh
COc1cc(-c2cc(C(=O)Nc3ccc(O)cc3)c3ccccc3n2)cc(OC)c1OC | 26.7µM* | -19.4% | 14.1µM* | -2.2%[11.4 µM] | -39.0% | 1.1
COc1ccc(CN(CCc2ccccc2)Cc2ccccc2)cc1OC | -8.0% | ? | ? | 10µM* | 79.4µM* | 20.7
CNc1ncnc2c1ncn2[C@H]1C[C@H](O)[C@@H](CO)O1 | . | . | 42.9%[59 µM] | . | . | .
CCOCc1cc(CN2CCN(c3cccc(Cl)c3)CC2)c(O)c2ncccc12 | . | 22.8% | -15.6%[59 µM] | 39.8µM* | 12.6µM* | .
CC1CCc2c(ccc3ccccc23)C1=O (stereo not drawn) | -7.0% | 32.3%[57 µM] | . | 75.9% | . | 7.9
Cc1cccc(OCCSc2nc3ccc(NC(=O)COc4ccccc4F)cc3s2)c1 | . | 22.6% | 14.1%[59 µM] | -6.6% | -3.9% | .
N#CCC(=O)Nc1ccc(C(=O)NNC(=O)CCN2CCN(c3ccccc3)CC2)cc1 | -2.5% | 7.3% | 23.2%[2.33 µM] | -32.0% | ? | -6.3
CC[n+]1ccc(/C=C2\Sc3ccccc3N2CCCS(=O)(=O)[O-])c2ccccc21 | -23.3% | ? | . | ? | 50.1µM* | 4.5
O=C(CSc1ccccn1)Nc1ccc(Cl)cn1 | 23.8µM* | -5.0% | 19.7% | -16.8% | 26.6% | -12.6
CC(C)N1CCc2c(sc(NC(=O)c3cc(-c4cccs4)nc4ccccc34)c2C(N)=O)C1 | 0.9% | -6.1% | 11.2µM* | ? | 39.8µM* | -23.1
CC(=O)c1ccc(NC(=O)C2CCC(CNS(=O)(=O)c3ccc4c(c3)CCCC(=O)N4)CC2)cc1 (stereo not drawn) | . | 11.1% | 5.8%[59 µM] | 8.4% | 4.6% | .
CC1=CC(c2ccccc2)n2nc(N3C(=O)CCC3=O)nc2N1 (stereo not drawn) | -2.8% | 35.3% | 20µM* | 79.4µM* | ? | 7.9
CC(C)(C)C(=O)NC(=S)Nc1cccc(C(=O)O)c1 | 2.7% | 38.7% | 0.0%[0.501 µM] | -11.7% | -7.0% | 4.9
COc1ccc(-c2[nH]nc3c2C(c2ccsc2)C(C#N)=C(N)O3)cc1 (stereo not drawn) | ? | 3.0% | -0.8% | -23.7% | -32.7% | .
COc1ccc(S(=O)(=O)N/N=C(/C)c2ccncc2)c(OC)c1 | ? | 54.7% | 25.1µM* | 2.3% | -3.0% | -1.1
CSc1nc(N2CCOCC2)nc2ccc(C)cc12 | -0.8% | 129.8% | -8.1%[2.33 µM] | 87.3% | 87.7% | 20.9
CCN(CC)c1ccc(CNS(=O)(=O)c2cc3c(cc2C)NC(=O)CO3)cc1 | . | 7.5%[57 µM] | 14.1µM* | ? | -35.7% | .
COc1ccc(-c2csc(Nc3ccccc3)n2)cc1 | -11.6% | ? | -0.7%[12.7 µM] | -17.9% | ? | 32.5
